“And” between values parts separate entries of the source, which are not always exact repeats. Equal entries are not always repeated. Records with an inconclusive call do not appear. A call without a number means that no potency is given here. More than one record can exist for a structure, and the calls need not agree. The source made the active and inactive calls. Calls come from the whole dose curve; as a rule, active = well fitted curve in the direction sought with a large enough effect in the repeat runs; inconclusive = weak or mixed curves; inactive = no such curve, though single readings can be large; an effect the other way counts as inactive or inconclusive.
Legend:
[1] = Human pregnane X receptor (PXR) small molecule agonists, qHTS cell viability counter screen (AID 1346977); note: nearly all actives have a fitted effect of over 50% in size; note: potency is the fitted concentration of half-maximal effect
Summary of the method: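 PXR-Luc HepG2 cells (2,000/well, 5% charcoal-stripped FBS) preincubated 5 hr, then exposed to compounds 24 hr at 37 C. Viability read in the same wells by CellTiter-Fluor fluorescence, reagent added at 23 hr, 1 hr incubation.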

[2] = Caspase-3/7 induction in HepG2 cells by small molecules, qHTS assay (AID 1346978); note: nearly all actives have a fitted effect of over 15% in size; note: potency is the fitted concentration of half-maximal effect
Summary of the method: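 Wild-type HepG2 cells (2,000/well) were settled 5 h at 37 C, 5% CO2, then exposed to compounds in DMSO for 17 h. Caspase-3/7 activity was read by luminescence 30 min after adding Caspase-Glo 3/7 reagent at room temperature.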

[3] = Caspase-3/7 induction in CHO-K1 cells by small molecules, qHTS cell viability counter screen (AID 1346979); note: nearly all actives have a fitted effect of over 35% in size; note: potency is the fitted concentration of half-maximal effect
Summary of the method: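 Wild-type CHO-K1 cells (1,500/well) treated with compound after 5 h plating; after 16 h at 37C, viability read as CellTiter-Fluor fluorescence following 1 h reagent incubation, in the same wells as the caspase read.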

[4] = Caspase-3/7 induction in CHO-K1 cells by small molecules, qHTS assay (AID 1346980); note: nearly all actives have a fitted effect of over 15% in size; note: potency is the fitted concentration of half-maximal effect
Summary of the method: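 Wild-type cells were seeded at 1,500 per well and settled 5 hr at 37 C, 5% CO2, then exposed to DMSO-dissolved compounds for 17 hr. Caspase-Glo 3/7 reagent was added, and luminescence was read after 30min at room temperature.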

[5] = Caspase-3/7 induction in HepG2 cells by small molecules, qHTS cell viability counter screen (AID 1346981); note: nearly all actives have a fitted effect of over 30% in size; note: potency is the fitted concentration of half-maximal effect
Summary of the method: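 Fluorescence read-out of live-cell protease activity (CellTiter-Fluor) after 1 hr with reagent. This was measured in the same wells as the caspase-3/7 luminescence, on HepG2 cells exposed to DMSO-dissolved compounds for 16 hr at 37 C.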

[6] = target: Nuclear receptor subfamily 1 group I member 2 (Homo sapiens) (UniProt O75469); assay: Human pregnane X receptor (PXR) small molecule agonists, qHTS assay (AID 1346982); note: nearly all actives have a fitted effect of over 35% in size; note: potency is the fitted concentration of half-maximal effect
Nuclear receptor subfamily 1 group I member 2 (Homo sapiens), sequence (O75469 whole entry, looked up): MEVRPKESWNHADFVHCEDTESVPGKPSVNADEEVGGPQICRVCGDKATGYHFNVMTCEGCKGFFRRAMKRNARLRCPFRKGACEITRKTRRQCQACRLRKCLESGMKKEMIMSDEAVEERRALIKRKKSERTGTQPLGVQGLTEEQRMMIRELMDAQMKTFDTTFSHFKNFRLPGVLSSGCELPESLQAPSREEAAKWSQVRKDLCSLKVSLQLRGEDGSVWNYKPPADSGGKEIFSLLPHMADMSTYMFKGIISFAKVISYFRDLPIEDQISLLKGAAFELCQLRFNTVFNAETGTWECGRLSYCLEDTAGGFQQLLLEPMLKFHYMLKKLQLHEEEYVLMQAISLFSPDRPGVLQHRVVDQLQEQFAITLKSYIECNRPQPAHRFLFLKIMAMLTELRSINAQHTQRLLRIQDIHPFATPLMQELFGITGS
Summary of the method: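 HepG2 PXR-Luc reporter line, 5% charcoal-stripped FBS; 5 hr pre-incubation, compound (DMSO) 24 hr at 37 C/5% CO2; ONE-Glo 30 min RT; luminescence read-out.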

[7] = target: Nuclear receptor subfamily 1 group I member 2 (Homo sapiens) (UniProt O75469); assay: CYP3A4 induction through human pregnane X receptor (PXR) by small molecules, qHTS assay (AID 1346984); note: nearly all actives have a fitted effect of over 40% in size
Summary of the method: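 HepG2-derived DPX-2 line carrying PXR plus a CYP3A4-promoter luciferase reporter; cells plated 5 hr, compound-exposed 24 hr at 37C. CYP3A4 activity probed with 3uM (final) Luciferin-IPA for 3hr, then luciferase read after One-Glo.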

[8] = target: Nuclear receptor subfamily 1 group I member 2 (Homo sapiens) (UniProt O75469); assay: Human pregnane X receptor (PXR) activation by small molecules, qHTS assay (AID 1346985); note: nearly all actives have a fitted effect of over 40% in size
Summary of the method: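 DPX-2 cells (HepG2 co-transfected with a PXR response element and a CYP3A4-promoter luciferase construct) were seeded at 2,000 per well, rested 5 hr at 37C, then exposed to DMSO-dissolved compounds for 24 hr. Activation was read as luciferase luminescence.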

[9] = target: Cytochrome P450 2C19 (Homo sapiens) (UniProt P33261); assay: Cytochrome P450 Family 2 Subfamily C Member 19 (CYP2C19) small molecule antagonists: luciferase reporter qHTS assay (AID 1671197); note: nearly all actives have a fitted effect of over 65% in size; note: potency is the fitted concentration of half-maximal effect
Cytochrome P450 2C19 (Homo sapiens), sequence (P33261 whole entry, looked up): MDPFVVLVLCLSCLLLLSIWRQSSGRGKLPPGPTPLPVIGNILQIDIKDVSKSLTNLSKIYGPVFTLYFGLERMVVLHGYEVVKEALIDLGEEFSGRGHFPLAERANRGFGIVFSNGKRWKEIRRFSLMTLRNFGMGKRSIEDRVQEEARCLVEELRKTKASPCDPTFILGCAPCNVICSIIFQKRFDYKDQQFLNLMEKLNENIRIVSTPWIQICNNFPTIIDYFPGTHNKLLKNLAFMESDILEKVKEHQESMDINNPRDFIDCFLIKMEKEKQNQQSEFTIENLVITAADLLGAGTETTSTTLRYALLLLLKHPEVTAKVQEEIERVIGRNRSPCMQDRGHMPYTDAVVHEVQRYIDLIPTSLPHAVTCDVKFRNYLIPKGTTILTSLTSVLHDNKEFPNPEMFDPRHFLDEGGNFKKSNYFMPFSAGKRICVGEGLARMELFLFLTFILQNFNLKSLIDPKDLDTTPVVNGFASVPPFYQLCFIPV
Summary of the method: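 First, compounds are pinned into enzyme-substrate mix and held 10 min at room temperature. Second, NADPH regeneration solution is added and plates incubate 1 h at 37C. Third, detection reagent is added and luminescence read after 20 min.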

[10] = target: Cytochrome P450 1A2 (Homo sapiens) (UniProt P05177); assay: Cytochrome P450 Family 1 Subfamily A Member 2 (CYP1A2) small molecule antagonists: luciferase reporter qHTS assay (AID 1671199); note: nearly all actives have a fitted effect of over 50% in size; note: potency is the fitted concentration of half-maximal effect
Cytochrome P450 1A2 (Homo sapiens), sequence (P05177 whole entry, looked up): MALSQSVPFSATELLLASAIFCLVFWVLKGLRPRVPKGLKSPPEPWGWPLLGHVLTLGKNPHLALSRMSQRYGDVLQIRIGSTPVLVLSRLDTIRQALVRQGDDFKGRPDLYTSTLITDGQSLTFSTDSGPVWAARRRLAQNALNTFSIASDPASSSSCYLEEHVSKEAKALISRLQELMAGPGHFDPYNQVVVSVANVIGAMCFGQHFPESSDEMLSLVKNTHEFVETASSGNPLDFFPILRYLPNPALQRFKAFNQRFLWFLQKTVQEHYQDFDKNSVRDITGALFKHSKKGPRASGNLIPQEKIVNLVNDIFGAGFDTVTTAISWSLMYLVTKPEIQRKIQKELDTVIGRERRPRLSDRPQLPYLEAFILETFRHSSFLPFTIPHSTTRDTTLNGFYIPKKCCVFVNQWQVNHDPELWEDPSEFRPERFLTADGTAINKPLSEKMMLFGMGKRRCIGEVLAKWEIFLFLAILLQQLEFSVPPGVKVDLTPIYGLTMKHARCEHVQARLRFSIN
Summary of the method: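 Luminescence readout (relative luminescence units) after luciferin detection reagent, 20 min RT. Preceded by 1 h room-temperature CYP1A2 reaction with NADPH regeneration solution following 10 min compound preincubation with enzyme and proluciferin substrate. Furafylline positive control.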

[11] = target: Voltage-gated inwardly rectifying potassium channel KCNH2 (Homo sapiens) (UniProt Q12809); assay: Human Ether-a-go-go-Related Gene (hERG) channel small molecule antagonists: fluorescence cell-based qHTS assay (AID 1671200); note: nearly all actives have a fitted effect of over 50% in size; note: potency is the fitted concentration of half-maximal effect
Voltage-gated inwardly rectifying potassium channel KCNH2 (Homo sapiens), sequence (Q12809 whole entry, looked up): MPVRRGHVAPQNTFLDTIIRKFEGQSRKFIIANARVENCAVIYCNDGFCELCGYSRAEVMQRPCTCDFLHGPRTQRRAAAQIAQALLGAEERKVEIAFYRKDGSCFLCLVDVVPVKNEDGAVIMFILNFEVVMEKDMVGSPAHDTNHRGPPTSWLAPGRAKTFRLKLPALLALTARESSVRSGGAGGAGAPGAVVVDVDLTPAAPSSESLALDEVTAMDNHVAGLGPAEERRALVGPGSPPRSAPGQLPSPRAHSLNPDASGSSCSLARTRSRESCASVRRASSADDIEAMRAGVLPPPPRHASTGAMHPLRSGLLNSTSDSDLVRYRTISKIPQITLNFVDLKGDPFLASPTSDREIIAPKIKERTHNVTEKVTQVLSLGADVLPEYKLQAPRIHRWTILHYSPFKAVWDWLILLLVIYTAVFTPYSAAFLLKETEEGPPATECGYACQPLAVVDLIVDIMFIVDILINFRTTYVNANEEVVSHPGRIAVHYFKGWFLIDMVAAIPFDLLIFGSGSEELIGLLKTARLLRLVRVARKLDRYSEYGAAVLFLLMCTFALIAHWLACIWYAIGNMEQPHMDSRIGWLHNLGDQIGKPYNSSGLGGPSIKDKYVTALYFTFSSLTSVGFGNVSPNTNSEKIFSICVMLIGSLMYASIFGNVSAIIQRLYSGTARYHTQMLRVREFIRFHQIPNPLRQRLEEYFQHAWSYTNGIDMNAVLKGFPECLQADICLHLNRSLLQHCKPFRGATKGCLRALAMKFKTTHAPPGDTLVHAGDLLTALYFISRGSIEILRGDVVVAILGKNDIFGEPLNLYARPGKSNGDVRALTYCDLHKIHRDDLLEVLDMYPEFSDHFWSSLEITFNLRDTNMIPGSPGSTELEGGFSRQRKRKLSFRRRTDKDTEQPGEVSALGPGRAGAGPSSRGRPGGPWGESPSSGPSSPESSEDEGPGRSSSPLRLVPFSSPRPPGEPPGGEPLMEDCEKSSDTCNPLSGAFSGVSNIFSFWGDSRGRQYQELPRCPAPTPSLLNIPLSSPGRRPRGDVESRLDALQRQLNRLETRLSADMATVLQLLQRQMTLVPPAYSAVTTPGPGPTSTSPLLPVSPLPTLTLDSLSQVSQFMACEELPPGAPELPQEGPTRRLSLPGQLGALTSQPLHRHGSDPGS
Summary of the method: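 hERG-U2OS cells plated overnight at 37 C, loaded with FluxOR II dye 1 h at RT in dark; after 10 min, thallium stimulus added. Fluorescence (480/540 nm) read kinetically for 2 min at 1 s intervals.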

[12] = target: Cytochrome P450 2D6 (Homo sapiens) (UniProt P10635); assay: Cytochrome P450 Family 2 Subfamily D Member 6 (CYP2D6) small molecule antagonists: luciferase reporter qHTS assay (AID 1671196); note: nearly all actives have a fitted effect of over 50% in size; note: potency is the fitted concentration of half-maximal effect
Cytochrome P450 2D6 (Homo sapiens), sequence (P10635 whole entry, looked up): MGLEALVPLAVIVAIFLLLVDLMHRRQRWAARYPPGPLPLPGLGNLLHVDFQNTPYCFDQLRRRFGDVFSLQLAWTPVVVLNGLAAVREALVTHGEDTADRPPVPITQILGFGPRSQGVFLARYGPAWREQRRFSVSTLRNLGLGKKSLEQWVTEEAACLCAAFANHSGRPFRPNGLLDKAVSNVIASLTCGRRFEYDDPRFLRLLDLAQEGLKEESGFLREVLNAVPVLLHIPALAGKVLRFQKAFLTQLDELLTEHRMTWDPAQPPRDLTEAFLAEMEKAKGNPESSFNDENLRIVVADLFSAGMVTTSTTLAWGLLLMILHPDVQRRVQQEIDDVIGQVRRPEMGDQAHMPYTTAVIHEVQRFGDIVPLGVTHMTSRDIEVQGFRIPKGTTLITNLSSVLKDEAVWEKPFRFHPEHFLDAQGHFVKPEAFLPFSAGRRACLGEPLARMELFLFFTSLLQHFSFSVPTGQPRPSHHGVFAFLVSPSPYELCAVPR
Summary of the method: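 Luminogenic proluciferin substrate, CYP2D6 enzyme; 10 min RT preincubation with compound, NADPH regeneration system added, 1 h RT. Stop/detection reagent, 20 min RT, luminescence read (RLU). Signal proportional to CYP activity.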

[13] = target: Cytochrome P450 2C9 (Homo sapiens) (UniProt P11712); assay: Cytochrome P450 Family 2 Subfamily C Member 9 (CYP2C9) small molecule antagonists: luciferase reporter qHTS assay (AID 1671198); note: nearly all actives have a fitted effect of over 50% in size; note: potency is the fitted concentration of half-maximal effect
Cytochrome P450 2C9 (Homo sapiens), sequence (P11712 whole entry, looked up): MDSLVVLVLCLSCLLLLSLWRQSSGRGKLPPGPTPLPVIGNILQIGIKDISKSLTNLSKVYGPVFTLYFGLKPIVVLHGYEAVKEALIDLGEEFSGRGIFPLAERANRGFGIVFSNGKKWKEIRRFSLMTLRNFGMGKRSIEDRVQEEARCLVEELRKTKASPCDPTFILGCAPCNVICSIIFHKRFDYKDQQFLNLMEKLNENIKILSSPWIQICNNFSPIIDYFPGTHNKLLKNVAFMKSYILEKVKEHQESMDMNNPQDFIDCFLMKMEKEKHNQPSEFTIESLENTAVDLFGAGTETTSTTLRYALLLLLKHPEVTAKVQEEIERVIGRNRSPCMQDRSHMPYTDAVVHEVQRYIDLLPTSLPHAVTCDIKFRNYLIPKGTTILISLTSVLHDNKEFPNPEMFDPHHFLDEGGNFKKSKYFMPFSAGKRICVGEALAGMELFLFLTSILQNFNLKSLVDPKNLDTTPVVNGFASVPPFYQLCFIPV
Summary of the method: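 CYP2C9 activity was measured with a P450-Glo proluciferin substrate. Enzyme–substrate mix was held with compound for 10 min at room temperature, then NADPH regeneration solution was added for 1 h at 37C. Luciferin product was read as luminescence.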

[14] = target: Cytochrome P450 3A4 (Homo sapiens) (UniProt P08684); assay: Cytochrome P450 Family 3 Subfamily A Member 4 (CYP3A4) small molecule antagonists: luciferase reporter qHTS assay (AID 1671201)
Cytochrome P450 3A4 (Homo sapiens), sequence (P08684 whole entry, looked up): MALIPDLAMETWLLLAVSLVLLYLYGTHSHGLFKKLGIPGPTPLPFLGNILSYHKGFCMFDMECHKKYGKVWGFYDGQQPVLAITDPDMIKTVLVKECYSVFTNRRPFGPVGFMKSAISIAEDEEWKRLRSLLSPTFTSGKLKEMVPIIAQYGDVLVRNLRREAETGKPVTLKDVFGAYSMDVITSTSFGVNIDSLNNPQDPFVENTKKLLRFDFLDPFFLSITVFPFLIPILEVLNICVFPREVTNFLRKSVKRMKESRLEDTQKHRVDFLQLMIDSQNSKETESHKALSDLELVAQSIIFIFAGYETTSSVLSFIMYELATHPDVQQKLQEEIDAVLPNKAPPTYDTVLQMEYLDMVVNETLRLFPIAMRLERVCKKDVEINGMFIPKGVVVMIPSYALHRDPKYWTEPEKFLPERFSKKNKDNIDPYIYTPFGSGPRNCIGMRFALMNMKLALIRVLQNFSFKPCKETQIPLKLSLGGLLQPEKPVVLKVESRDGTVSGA
Summary of the method: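 P450-Glo CYP3A4 luminescent assay: compounds preincubated 10 min at room temperature with enzyme and proluciferin substrate, NADPH regeneration added, 1 h room-temperature reaction, stopped with luciferin detection reagent; luminescence read after 20 min. Ketoconazole positive control.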

[15] = target: Nuclear receptor subfamily 1 group I member 2 (Rattus norvegicus) (UniProt Q9R1A7); assay: Rat pregnane X receptor (rPXR) activation by small molecules, qHTS assay (AID 1346983); conditions: rPXR luciferase reporter cells, One-Glo luminescence, 24 h; stronger effect = higher value; note: nearly all actives have a fitted effect of over 20% in size
Nuclear receptor subfamily 1 group I member 2 (Rattus norvegicus), sequence (Q9R1A7 whole entry, looked up): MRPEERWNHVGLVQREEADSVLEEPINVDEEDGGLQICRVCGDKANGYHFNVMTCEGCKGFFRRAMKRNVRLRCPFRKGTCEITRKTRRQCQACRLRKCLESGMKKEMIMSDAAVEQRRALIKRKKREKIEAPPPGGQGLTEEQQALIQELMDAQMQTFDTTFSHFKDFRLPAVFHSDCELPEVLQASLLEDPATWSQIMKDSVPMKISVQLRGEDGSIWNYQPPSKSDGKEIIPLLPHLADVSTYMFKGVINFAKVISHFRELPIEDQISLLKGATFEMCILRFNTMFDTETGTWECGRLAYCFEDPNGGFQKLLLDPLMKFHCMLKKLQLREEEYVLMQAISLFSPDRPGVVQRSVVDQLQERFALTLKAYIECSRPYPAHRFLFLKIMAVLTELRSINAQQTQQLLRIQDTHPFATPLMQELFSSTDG
Summary of the method: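 Cell-based rPXR luciferase reporter assay, 2,000 cells per well, rested 5hr at 37 C before compound addition in DMSO, then 24 hr at 37 C. One-Glo reagent was added and luminescence read after 30 min at room temperature.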

SMILES | Potency [1] | Potency [2] | Potency [3] | Potency [4] | Potency [5] | Potency [6] | Potency [7] | Potency [8] | Potency [9] | Potency [10] | Potency [11] | Potency [12] | Potency [13] | Potency [14] | max activation [15]
CN(C)c1ccc(C(=C2C=CC(=[N+](C)C)C=C2)c2ccc(N(C)C)cc2)cc1 | 3.84 µM (active) and 2.73 µM (active) and 6.68 µM (active) | 19.2 µM (active) and 27.3 µM (active) and 26.6 µM (active) | 1.71 µM (active) and 686 nM (active) and 2.37 µM (active) | 7.66 µM (active) and 6.11 µM (active) and 8.41 µM (active) | 17.1 µM (active) and 9.69 µM (active) and 8.41 µM (active) | 2.42 µM (active) | inactive | inactive | 19.9 µM (active) and 22.4 µM (active) and 21.9 µM (active) | 11.2 µM (active) and 20 µM (active) and 10.2 µM (active) | 3.45 µM (active) and 3.47 µM (active) and 2.68 µM (active) |  |  |  | 
C=Cc1cccc(C)c1 | inactive | inactive | 60.5 µM (active) and inactive | inactive | inactive | inactive |  |  | inactive | inactive | inactive | 39.5 µM (active) and inactive | inactive | inactive | 
COC(=O)c1ccccc1OC | inactive | inactive | inactive | inactive | inactive | inactive |  |  | inactive | 25.2 µM (active) | inactive | inactive | inactive | inactive | 
Cc1cc(-n2nc3ccc(Cl)cc3n2)c(O)c(C(C)(C)C)c1 | inactive | inactive | inactive | inactive | inactive | inactive | inactive | inactive | inactive |  | inactive | inactive | inactive | inactive | -2.8% (inactive)
CCc1ccc(Br)cc1 | inactive | inactive | inactive | inactive | inactive | inactive |  |  | inactive | inactive | inactive | inactive | inactive | inactive | 
CCCCCCCC/C=C\CCCCCCCCN | inactive | inactive | inactive | inactive | inactive | inactive | inactive | inactive | 4.36 µM (active) |  | inactive |  |  |  | -1.07% (inactive)
Cc1c(F)c(N2CCNC(C)C2)cc2c1c(=O)c(C(=O)O)cn2C1CC1 (stereo not given) | inactive | inactive | inactive | inactive | inactive | inactive | inactive | inactive | inactive | inactive | inactive | inactive | inactive | inactive | -0.343% (inactive)
COC1=C(OC)C(=O)C(CCCCCCCCCCO)=C(C)C1=O | inactive | inactive | 23.7 µM (active) | inactive | inactive | inactive | inactive | inactive | 4.9 µM (active) |  | inactive |  | 11 µM (active) | inactive | 4.16% (inactive)
CCCC(=O)OCCc1ccccc1 | inactive | inactive | inactive | inactive | inactive | inactive |  |  | inactive | inactive | inactive | inactive | inactive | inactive | 
CCCc1ccc(OCC(=O)N2CCN(C(=O)COc3ccc(CCC)cc3OC)CC2)c(OC)c1 | inactive | inactive | inactive | inactive | inactive | 4.22 µM (active) |  |  | 3.47 µM (active) | inactive | 1.34 µM (active) | inactive | 3.47 µM (active) |  | 
Cc1nc(-c2ccc(Cl)cc2)oc1COC(C)(C)C(=O)O | inactive | inactive | inactive | inactive | inactive | inactive | inactive | inactive | inactive | inactive | inactive | inactive | inactive | inactive | -7.31% (inactive)
CC[N+](CC)(CC)CCOc1ccc(/C=C/c2ccccc2)cc1 | inactive | inactive | inactive | inactive | inactive | inactive | inactive | inactive |  |  | 8.49 µM (active) | 15.5 µM (active) | inactive | inactive | -2.42% (inactive)
CC(CCc1ccccc1)NCC(O)c1ccc(O)c(C(N)=O)c1 (stereo not given) | 43.3 µM (active) | inactive | 43.3 µM (active) | inactive | 27.3 µM (active) | 17.2 µM (active) | inactive | inactive |  | inactive | 19.5 µM (active) | 0.564 µM (active) | inactive | inactive | -0.392% (inactive)
Cc1cccc(C(=O)O)c1O | inactive | inactive | inactive | inactive | inactive | inactive | inactive | inactive | inactive | inactive | inactive |  | inactive | inactive | -0.388% (inactive)
O=C(O)c1cc(=O)c2ccccc2o1 | inactive | inactive | inactive | inactive | inactive | inactive | inactive | inactive | inactive | inactive | inactive |  | inactive | inactive | -0.583% (inactive)
CCC(=O)OC(=O)CC | inactive | inactive | inactive | inactive | inactive | inactive |  |  | inactive | inactive | inactive | 62.8 µM (active) | inactive | inactive | 

— PubChem BioAssay (Tox21)
